Sampled rows, rich in hits. Any-hit rate of the full collection: about 2%.
Beta apoptosis = blocks beta cell apoptosis. INS-1E cytokine-induced death, ATP luminescence, 48 h; percent of positive-control rescue, neutral wells zero. protection from apoptosis, % (test concentration not listed). actives 0.8% (n = 300,000). AID 435005;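 active means Every replicate reaches about 75%, or at least half do and their mean reaches it too, limit read from the data; inconclusive means At least half of replicates reach the limit but their mean does not; inactive means Under half of replicates reach the limit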;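 further: 0% = cytokine-treated negative control wells and 100% = positive control rescue; higher means more ATP so stronger rescue from cytokine killing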
Shn3 3UTR inh = inhibitors of Schnurri-3 3'UTR reporter in osteoblasts | actives 0.52% (n = 360,000) | Clone20 osteoblast Shn3 3'UTR firefly luciferase, 24 h | AID 588674 | inhibition, % at 12.5 µM;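 active means mean inhibition of at least 75% with every replicate also reaching 75%; inconclusive means mean inhibition at least 75% but some replicate below; inactive means mean inhibition below 75%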;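 further: 0% = median of neutral control wells and 100% = pilot-screen positive control compound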
Jurkat NFkB inh = inhibitors of the PMA/ionomycin-induced NF-kB reporter in Jurkat cells. PMA/ionomycin-induced NF-kB luciferase reporter, luminescence. inhibition, % at 4 µM. actives 0.53% (n = 330,000); in the data active means inhibition above about 50%
Calb FLC = C. albicans growth modulation with fluconazole. C. albicans CaCi-2 (fluconazole-resistant clinical isolate) + fluconazole, Alamar Blue growth, 48 h. growth inhibition, % (test concentration not listed). actives 0.57% (n = 300,000). AID 1979;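 active means growth inhibition above about 58% in most replicates, limit read from the data, passing the limit was not always enough; inconclusive means exactly half the replicates above a set limit; inactive means most replicates below a set limit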;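 further: all wells also contain fluconazole at 8 µg/ml as a sub-toxic cotreatment; 0% = median of DMSO wells and 100% = median of geldanamycin control wells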
697 NFkB inh = lowers PMA/ionomycin-induced NF-kB signal in 697 B cells; actives 0.33% (n = 330,000); 697 B-cell NF-kB luciferase reporter, 16 h; AID 435022; inhibition, % at 4 µM; in the data active means inhibition above about 35%
The depositor's hits bear a star; ? = inconclusive; . = no result shown.

SMILES | Beta apoptosis | Shn3 3UTR inh | Jurkat NFkB inh | Calb FLC | 697 NFkB inh
Clc1ccc2c(N/N=C/c3ccccc3Br)ccnc2c1 | 43 | 21 | -9 | -5 | -39
COc1c(C)cc(S(=O)(=O)NCc2ccco2)c(C)c1C | . | -1 | -3 | -4 | 1
O=C(NCc1ccccc1Br)c1cccc2c1C(=O)c1ccc(N3CCOCC3)cc1S2(=O)=O | 87* | . | 2 | . | 13
COc1ccc(C2=NOC(C(=O)NCc3cccs3)C2)cc1 (configuration not stated) | -1 | -20 | 44 | 0 | -38
CC(C)N(C(=O)[C@H]1C[C@H](CC(=O)NCCC2=CCCCC2)C(=O)N2CCc3c([nH]c4ccc(Cl)cc34)[C@]12C)C(C)C | . | 10 | . | . | 10
Cc1ccc2nc(N(CCCN(C)C)C(=O)c3ccc(S(=O)(=O)N4CCc5ccccc5C4)cc3)sc2c1 | 114* | 25 | 10 | -1 | 4
CCCCCCSc1ccc([C@H]2N[C@@](Cc3ccccc3)(C(=O)OC)[C@H]3C(=O)N(C)C(=O)[C@@H]23)cc1 | 99* | 18 | 9 | -6 | 3
CCCCNc1c(-c2ccc(OC)c(SC(C)CC)c2)nc2ccc(C)cn12 (configuration not stated) | 120* | 5 | 9 | . | 5
CCOc1ccc(NC(=S)N2CCN(S(C)(=O)=O)CC2)cc1 | -6 | -7 | 9 | 21 | -3
CCOC(=O)[C@@H]1[C@H]2COc3cc(OC)ccc3[C@@H]2N2C(=O)N(c3ccccc3)C(=O)[C@@]12C | -2 | -2 | -4 | . | 2
Cn1c(=O)n(CC#N)c2ccccc21 | -1 | -7 | -17 | 102* | -4
O=C(O)c1cc(-c2ccc(O)cc2)on1 | 0 | 61 | -6 | 100* | -21
CC#CC[N+](C)(C)CCCCCCCC | 131* | . | 16 | -22 | -10
CCc1nc2ccc(C(=O)NCCc3ccccn3)cn2c1N(CCC(C)C)CCN(C)C | . | -27 | . | . | .
COc1ccc(C2NCCc3c2[nH]c2ccccc32)cc1CN1CCc2cc(OC)c(OC)cc2C1C (configuration not stated) | . | 8 | . | -9 | .
O=C(N/N=C\C=C\c1ccc([N+](=O)[O-])o1)c1cccs1 | 4 | -5 | 1 | 91* | -18
Cc1ccc(NC(=O)c2cc(S(=O)(=O)NCCC3=CCCCC3)ccc2F)cc1F | 107* | 92* | 20 | -4 | -44
O=C(NNC(=O)c1ccccc1OCc1ccccc1)c1ccccc1O | 86* | 58 | 8 | -3 | -39
O=C(COc1cccc(C(F)(F)F)c1)N1CCN(c2ccc(O)cc2)CC1 | 3 | 13 | -2 | 15 | -62
CNC(=O)c1ccc2c(c1)nnn2C | -6 | -8 | 1 | 106* | 14
Nc1nc(-c2ccccn2)nc(N)c1Cc1ccccc1F | 20 | -6 | -19 | 21 | -8
CC(=O)/C=C1\N(C)c2ccc(C)cc2C1(C)C | 99* | 71 | 15 | 1 | 4
CC(=O)NC(c1ccc(Cl)cc1Cl)c1ccc2cccnc2c1O (configuration not stated) | -6 | 89* | 46 | -1 | -23
Cc1cc(N/N=C/c2c(O)ccc3ccccc23)nc(-c2ccccc2O)n1 | 89* | 63 | 7 | 82* | 6
OC[C@H]1O[C@@H](c2nc(-c3ccc(CN4CCOCC4)cc3)no2)[C@H](O)[C@@H](O)[C@H]1O | . | -2 | . | . | .
SMILES | Beta apoptosis | Shn3 3UTR inh | Jurkat NFkB inh | Calb FLC | 697 NFkB inh
CCCCn1c(=O)[nH]c(=O)c2c1nc(Cn1ncc(Cl)c(Cl)c1=O)n2CCC | 4 | 98* | 18 | -2 | 3
Cc1ccccc1Nc1c(-c2ccccn2)nc2ccccn12 | 17 | 55 | -3 | 6 | -6
O=C(CCc1nc2ccccc2c(=O)[nH]1)Nc1nnc(SCc2ccc(F)cc2)s1 | -2 | 10 | 15 | 2 | 4
O=C(/C=C/c1cccs1)NC(=S)NNC(=O)c1ccccc1O | 31 | 70 | -12 | 118* | 1
O=S(=O)(Nc1cccc2ccccc12)c1ccccc1 | . | 4 | -15 | 50 | -2
Cc1cc(=O)oc2cc(OCCCC[n+]3ccccc3)ccc12 | -2 | -47 | -13 | 5 | -3
Cc1cc(S(=O)(=O)c2ccc([N+](=O)[O-])cn2)ccc1Br | 17 | 98* | 2 | -32 | -35
